{"source": "PubChem BioAssay AID602250", "about": "(The Scripps Research Institute Molecular Screening Center, 2012)", "note": "The campaign covered roughly 360,000 compounds. About 2,200 (0.61%) were called active. The sample as a whole holds a higher share of actives than the screen did. Values without a mark were called inactive.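 Rule for the calls: active = inhibition above a per-plate cutoff, the plate's mean sample inhibition plus 3 SD (cut at about 24% in these data); inactive = the rest.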", "data": [{"assay": "nonselective inhibitors of ATP calcium response in CHO-K1, primary screen, counter-screen for M1 antagonist project, cell-based, Fluo-8 calcium fluorescence, full deck, 1536-well (AID 602250);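 note: 0% = DMSO plus EC80 ATP and 100% = DMSO alone without ATP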", "settings": "CHO-K1 parental, ATP-induced calcium, Fluo-8 fluorescence; at 3 µM; active compounds read high", "values": [{"smiles": "CCOC(=O)c1c(N=CN(C)C)c(C#N)c2n1CCCC2", "inhibition": "-8.04%"}, {"smiles": "Cc1cc(NC(=O)Cn2nc(C(F)(F)F)c3c2CCCC3)no1", "inhibition": "-9.16%"}, {"smiles": "COc1ccc(CNC(=O)COC(=O)C(CCSC)N2C(=O)c3ccccc3C2=O)cc1", "note": "(stereo unspecified)", "inhibition": "-6.61%"}, {"smiles": "O=C1NC[C@@H](Cc2ccc(O)cc2)N(CCc2cccc(F)c2)C1=O", "inhibition": "-5%"}, {"smiles": "CC1(C)C2CCC13CS(=O)(=O)NC3C2", "note": "(stereo unspecified)", "inhibition": "-9.03%"}, {"smiles": "Cc1cccc(S(=O)(=O)N(C)C[C@@H]2OCc3cnnn3CCCC(=O)N([C@H](C)CO)C[C@@H]2C)c1", "inhibition": "1.2%"}, {"smiles": "O=C(N/N=C/c1ccc(OCC2COCCO2)cc1)c1ccc(Br)cc1", "note": "(stereo unspecified)", "inhibition": "-8.18%"}, {"smiles": "COC(=O)Cc1ccc(NC(=S)NCc2ccco2)cc1", "inhibition": "2.26%"}, {"smiles": "CCOc1ccc2[nH]c(=O)c(CN(CCCO)C(C)=O)cc2c1", "inhibition": "7.13%"}, {"smiles": "O=C(C1CC1)N1N=C2CCCCC2C1(O)C(F)(F)F", "note": "(stereo unspecified)", "inhibition": "3.71%"}, {"smiles": "CCc1ccccc1NC(=O)CN1CCN(C(=O)c2cc(C3CC3)nn2-c2ccccc2)CC1", "inhibition": "-11.2%"}, {"smiles": "CC(=O)c1cccc(NC(=O)[C@@H](NC(N)=O)C(C)C)c1", "inhibition": "-2.68%"}, {"smiles": "NC(=O)c1ccc(NC(=O)COC(=O)C(Cc2ccccc2)NC(=O)c2ccccc2)cc1", "note": "(stereo unspecified)", "inhibition": "18.1%"}, {"smiles": "Cc1c(-c2ccccc2)cn2c1-c1ccc(C)n1CC2", "inhibition": "43.4% (active)"}, {"smiles": "Cc1ccc(NC(=O)CN(C)CC(=O)Nc2cccc(F)c2)cc1[N+](=O)[O-]", "inhibition": "26.1% (active)"}, {"smiles": "COc1ccc(CC(=O)Nc2nc(-c3ccc(F)c(F)c3)cs2)cc1OC", "inhibition": "32.9% (active)"}, {"smiles": "CN(C)c1ccc(/C=C2\\NC(=S)N(Cc3ccccc3)C2=O)cc1", "inhibition": "53.4% (active)"}, {"smiles": "CCOC(=O)C(Cc1ccc(N)cc1)N1C(=O)c2ccccc2C1=O", "note": "(stereo unspecified)", "inhibition": "25.2% (active)"}, {"smiles": "C[C@H](NC(=O)[C@@H]1CCCN1C(=O)[C@@H]1CCCN1C(=O)c1ccccc1)c1ccccc1", "inhibition": "-24.1%"}, {"smiles": "CN(Cc1ccc(F)cc1)C(=O)COc1ccc2ccccc2c1", "inhibition": "-15.2%"}, {"smiles": "O=C(Nc1ccc(Cl)cc1)c1csc([C@@H]2O[C@H](CO)[C@H](O)[C@H](O)[C@H]2O)n1", "inhibition": "-8.36%"}, {"smiles": "CC(C)c1nc(SCC(=O)NC(=O)NC(C)(C)C)n[nH]1", "inhibition": "-2.13%"}, {"smiles": "CCN(C(=O)COC(=O)c1c(NC(C)=O)sc(C)c1C)C1CCS(=O)(=O)C1", "note": "(stereo unspecified)", "inhibition": "-7.84%"}, {"smiles": "O=C(NCc1ccccc1)[C@@H]1CSC2c3ccccc3C(=O)N21", "note": "(stereo partly specified)", "inhibition": "-4.7%"}, {"smiles": "Cc1ccsc1C(=O)NCCc1ccco1", "inhibition": "-8.62%"}, {"smiles": "CC[C@]12c3[nH]c4ccc(OC)cc4c3CCN1C(=O)C(CC(=O)NCCN1CCOCC1)C[C@@H]2C(=O)N1CCN(C(=O)C2CC2)CC1", "note": "(stereo partly specified)", "inhibition": "-4.64%"}, {"smiles": "O=c1[nH]cccc1-c1nc2ccccc2n1Cc1ccc(Cl)cc1", "inhibition": "6.91%"}, {"smiles": "COc1ccc(-c2nn(C)c(=O)c3ccccc23)cc1NC(=O)COc1ccccc1", "inhibition": "23.8% (active)"}, {"smiles": "Cc1ccc(NC(=O)[C@H](Cc2ccccc2)NC(=O)C2CCNCC2)cc1", "inhibition": "-21.4%"}, {"smiles": "CC(=O)Nc1ccc(S(=O)(=O)N2CCN(S(=O)(=O)c3cccs3)CC2)cc1", "inhibition": "6.03%"}, {"smiles": "O=C(CC1Sc2ccccc2NC1=O)NNc1ccc(Cl)c(Cl)c1", "note": "(stereo unspecified)", "inhibition": "-13.4%"}, {"smiles": "O=C(O)c1ccccc1-c1ccccc1C(=O)Nc1nccs1", "inhibition": "-12.8%"}, {"smiles": "COc1ccc(NC(=O)C(NC(C)=O)C(=O)NCc2ccccc2Cl)cc1", "note": "(stereo unspecified)", "inhibition": "1.86%"}, {"smiles": "CN(C)c1ccc(CSc2ccccc2)cc1", "inhibition": "-21.6%"}, {"smiles": "CCCCOc1ccc(N(CC(=O)NC(C)C)C(=O)CCC(=O)Nc2ccccn2)cc1", "inhibition": "23.1%"}, {"smiles": "Cc1ccc(C2=C/C(=C\\c3cccnc3)C(=O)O2)cc1", "inhibition": "6.03%"}, {"smiles": "CC(=O)Nc1cccc(NC(=O)c2c(-c3ccccc3)noc2C)c1", "inhibition": "26.9% (active)"}, {"smiles": "O=C(NCCCO)c1cc2c([nH]c3ccccc32)c(-c2ccc(F)cc2)n1", "inhibition": "-6.07%"}, {"smiles": "Cc1ccc(S(=O)(=O)c2c[nH]c3ccc(Cl)cc3c2=O)cc1", "inhibition": "0.53%"}, {"smiles": "CCn1c(=S)[nH]c2cc(S(=O)(=O)N3CCOCC3)ccc21", "inhibition": "-3.41%"}, {"smiles": "CC1CCCN(CC(O)COc2ccc3c(c2)OCO3)C1", "note": "(stereo unspecified)", "inhibition": "-7.13%"}, {"smiles": "CCc1c(SCCC(=O)O)nc2ccccc2c1C", "inhibition": "-13.8%"}, {"smiles": "CN1OC[C@@H]2CN(C(=O)C(C)(C)C)[C@H](c3ccc(-n4ccnc4)cc3)C[C@@H]21", "inhibition": "28.2% (active)"}, {"smiles": "CCCCN(C)C(=O)c1ccc2c(c1)N(CC)C(=O)c1ccccc1S2(=O)=O", "inhibition": "18%"}, {"smiles": "CSc1ccccc1NC(=O)c1ccc2c(c1)CCN2S(C)(=O)=O", "inhibition": "-14.8%"}, {"smiles": "COc1cc(CNc2ncn[nH]2)ccc1OCc1ccccc1C", "inhibition": "-1.69%"}, {"smiles": "COc1ccc(C(=O)NC(=S)N2CCNC(=O)C2CC(=O)OC(C)C)cc1", "note": "(stereo unspecified)", "inhibition": "-6.8%"}, {"smiles": "CC1(C)CC(=O)C(N=Nc2c(F)cccc2F)=C(O)C1", "inhibition": "-15.2%"}, {"smiles": "COc1ccc(C(C[N+](=O)[O-])n2nc(C)cc2C)cc1", "note": "(stereo unspecified)", "inhibition": "-0.39%"}, {"smiles": "CC(=O)Nc1cccc(/C(C)=N/NC(=O)c2c(-c3ccccc3Cl)noc2C)c1", "inhibition": "10.5%"}, {"smiles": "CCCS(=O)(=O)NC(=O)C1(C)CCCN(C(=O)c2cccs2)C1", "note": "(stereo unspecified)", "inhibition": "-9.34%"}, {"smiles": "CCN1/C(=C\\c2ccc3ccccc3[n+]2CC)Sc2cc(C)ccc21", "inhibition": "47.2% (active)"}, {"smiles": "CC(=O)NCCc1ccc(S(=O)(=O)Nc2ccc(C)c(S(=O)(=O)N3CCOCC3)c2)cc1", "inhibition": "11%"}, {"smiles": "O=S(=O)(Nc1ccc2nc(-c3ccco3)[nH]c2c1)c1ccccc1", "inhibition": "-1.24%"}, {"smiles": "Cc1noc(C)c1S(=O)(=O)Nc1cc(C(F)(F)F)ccc1N1CCOCC1", "inhibition": "3.45%"}, {"smiles": "CN(Cc1ccccc1F)C(=O)C(Cc1ccccc1)NC(=O)c1ccccc1", "note": "(stereo unspecified)", "inhibition": "31.8% (active)"}, {"smiles": "CC(=O)c1ccccc1NC(=O)CC1(CC(=O)O)CCCCC1", "inhibition": "-2.82%"}, {"smiles": "O=C(COc1ccc(F)cc1)N(CC1=CCS(=O)(=O)C1)c1ccccc1", "inhibition": "-14.8%"}, {"smiles": "CCC(=O)Nc1ccccc1C(=O)N1CCN(Cc2ccccc2)CC1", "inhibition": "19.3%"}, {"smiles": "CCC(C)CN1CCC(CO)(Cc2ccccc2Cl)CC1", "note": "(stereo unspecified)", "inhibition": "-1.43%"}, {"smiles": "O=C(Nc1nnc(C2CC2)s1)c1ccccn1", "inhibition": "-5.35%"}, {"smiles": "O=Cc1c(NCCc2cccc(F)c2)c2ccccc2[nH]c1=O", "inhibition": "-10.6%"}, {"smiles": "Cn1c(SCC(=O)NC2CCCCC2)nnc1-c1cc2ccccc2o1", "inhibition": "-5.47%"}, {"smiles": "COc1ccc(C(=O)NC2CC(C)(C)Cc3c2cnn3-c2ccccc2C)o1", "note": "(stereo unspecified)", "inhibition": "-6.41%"}, {"smiles": "COc1cc(OC)cc(-c2nnc(SCC(=O)Nc3ccc(C(=O)O)cc3)s2)c1", "inhibition": "-8.28%"}, {"smiles": "O=C1OC(c2ccc(Cl)cc2)=N/C1=C\\c1cccnc1", "inhibition": "32.7% (active)"}, {"smiles": "CN1OC(COC(=O)c2ccc(Cl)cc2)CC1c1ccccc1", "note": "(stereo unspecified)", "inhibition": "28.7% (active)"}, {"smiles": "CCOC(=O)c1c(NC(=O)C2CC=CCC2C(=O)O)sc(C)c1CC", "note": "(stereo unspecified)", "inhibition": "-0.11%"}, {"smiles": "CCCc1cc(=O)[nH]c(SCC(=O)Nc2sc3c(c2C#N)CCCC3)n1", "inhibition": "5.46%"}, {"smiles": "CC1(C)CC(=O)c2cnc3nc4ccccc4n3c2C1", "inhibition": "-11.2%"}, {"smiles": "CC(NC(=S)Nc1ccc(S(N)(=O)=O)cc1)c1ccc2c(c1)OCO2", "note": "(stereo unspecified)", "inhibition": "9.71%"}, {"smiles": "CC(=O)c1cccc(NC(=O)C2CCCN2S(=O)(=O)c2cccc3nsnc23)c1", "note": "(stereo unspecified)", "inhibition": "5.27%"}, {"smiles": "CCOC(=O)C1=CC[C@@H](c2ccccc2)N(S(=O)(=O)c2ccc(C)cc2)[C@H]1c1ccc(CC)cc1", "inhibition": "11.1%"}, {"smiles": "CCN1C(=O)C(C(=O)NC(C)c2ccccc2)C2CC1(C)Oc1ccccc12", "note": "(stereo unspecified)", "inhibition": "-9.9%"}, {"smiles": "Cc1cc(OCC(=O)Nc2c(C)n(C)n(-c3ccccc3)c2=O)ccc1[N+](=O)[O-]", "inhibition": "-14.3%"}, {"smiles": "COc1ccc(OC)c(S(=O)(=O)N2CCCC(C(=O)NCCc3ccccc3)C2)c1", "note": "(stereo unspecified)", "inhibition": "-10.1%"}, {"smiles": "N/C(=N\\OC(=O)N1c2ccccc2Sc2ccccc21)c1ccc(Br)cc1", "inhibition": "-4.6%"}, {"smiles": "CCCNC(=O)c1cc2c(c(-c3cccc(-c4ccc(C#N)cc4)c3)n1)[C@@H](CCO)N(C(=O)CC)C2", "inhibition": "25.5% (active)"}, {"smiles": "CCn1ccnc1CN(C)C(=O)c1cc(COc2ccc(Cl)cc2OC)on1", "inhibition": "-6.33%"}, {"smiles": "CCOC(=O)C1C(=O)C=C(c2ccc(OC)cc2)CC1c1ccco1", "note": "(stereo unspecified)", "inhibition": "-9.22%"}, {"smiles": "Nc1cccc(S(=O)(=O)Nc2ccc(SC(F)F)cc2)c1", "inhibition": "12.1%"}, {"smiles": "Cc1cccc(NC(=O)c2ccc3nsnc3c2)c1C", "inhibition": "-0.08%"}, {"smiles": "CN(N)c1nc(N2CCCC2)nc(N2CCCC2)n1", "inhibition": "25.6% (active)"}, {"smiles": "O=C(Cc1ccc(Cl)cc1)NC(=S)Nc1ccccc1O", "inhibition": "31.4% (active)"}, {"smiles": "CN(C)S(=O)(=O)c1cccc(NC(=O)COC(=O)C2(c3ccccc3F)CCCC2)c1", "inhibition": "0.69%"}, {"smiles": "CCNC(=S)NNC(=O)Cc1ccccc1", "inhibition": "32.5% (active)"}, {"smiles": "C=CCO/N=C(\\C)c1c(O)c(C)c(-c2ccccc2)n(-c2ccccc2)c1=O", "inhibition": "28% (active)"}, {"smiles": "Cc1sc(NC(=O)C2=COCCO2)c(C#N)c1C", "inhibition": "-16.8%"}, {"smiles": "CCCOCC(O)CC(CC)C(=O)NNC(=S)Nc1ccccc1", "note": "(stereo unspecified)", "inhibition": "1.16%"}, {"smiles": "Cc1csc(NC(=O)C2CCCN2C(=O)OCC(C)C)n1", "note": "(stereo unspecified)", "inhibition": "17%"}, {"smiles": "CCN(CC(=O)Nc1ccc2c(c1)OCO2)S(=O)(=O)c1ccccc1", "inhibition": "-6.57%"}]}]}
